# EWS-Fli inh – EWS/Fli transcriptional activity inhibition | A673 NR0B1-luciferase reporter, viability-normalised | inhibition, % at 12.6 µM | 0.67% of 350,000 active | AID 651661;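 active means mean inhibition of at least 50% after viability correction, with every replicate also passing that limit; inconclusive means mean reaches 50% but only one of two replicates passes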;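 further: firefly luciferase signal divided by Alamar Blue viability fluorescence both relative to DMSO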
# PAX8 reporter – lowers PAX8-driven luciferase in RMG-I cells | RMG-I TPO-luciferase reporter, SteadyGlo, 24 h | AID 652154 | 1.2% of 360,000 active | inhibition, % at 12.6 µM;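 active means mean replicate inhibition at least 60% with every replicate also reaching 60%; inconclusive means only one of the two criteria is met; inactive means mean below 60% and not all replicates reaching 60%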;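 further: luciferase light reporting Pax8 driven TPO promoter activity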
# F508del corr – CFTR F508del correction in bronchial cells; activity (quench increase), % at 7.58 µM; 0.36% of 350,000 active; CFBE cells, YFP halide quenching; stimulated with forskolin plus potentiator P3; % fluorescence drop versus neutral controls;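 active means mean added fluorescence quench of at least 8% versus neutral control, with both replicates also reaching 8%; inconclusive means only one of the mean or replicate conditions met; inactive means mean below 8% and not both replicates reaching 8%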;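 further: cells transiently co-express mutant CFTR-F508del with the halide-sensitive YFP; corrector assay measuring rescue of mutant channel to the surface after 24 h compound exposure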
# LGR2 antag – blocks bursicon-induced cAMP signaling via Drosophila LGR2. HEK293 LGR2, CRE-luciferase, bursicon-stimulated, 4 h. inhibition, % at 9.99 µM. 0.35% of 380,000 active;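 active means drop in luminescence signal, shown as inhibition above about 50% in the replicate tests, limit read from the data, passing the limit was not always enough; inconclusive means probably only some replicates passing the limit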;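 further: agonist challenge used bursicon conditioned medium at about half maximal strength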
# Hits are given with their value; i = inactive; ? = inconclusive; nt = no result given. This is a sample that favours compounds with a hit; in the whole collection about 1.8% have one here.
SMILES,EWS-Fli inh,PAX8 reporter,F508del corr,LGR2 antag
O=c1oc(-c2ccccc2)cc(Cl)c1Cl,59,i,i,i
CCN=C1NN=C(c2cc(C)n(Cc3ccco3)c2C)CS1,64,nt,i,nt
CC(Oc1ccc2c3c(c(=O)oc2c1)CCC3)C(=O)NCCN1CCOCC1 (configuration not stated),i,i,i,i
Cc1ccc(Cl)cc1NC(=S)N(Cc1ccccc1)Cc1cccnc1,i,i,i,i
Cc1[nH]n(-c2ccccc2)c(=O)c1N=Nc1ccc(C(=O)O)cc1,i,i,i,i
COc1ccc(C#Cc2ccc3c(c2)c(=O)c2ccccc2n3C)cc1,i,i,i,i
FC(F)Sc1ccc(-n2c(-c3ccc(Cl)cc3)c[n+]3c2CCC3)cc1,i,67,i,i
COC(=O)c1ccsc1NC(=O)CCS(=O)(=O)c1ccc(Cl)cc1,i,83,i,i
Nc1ccc2nc(NC(=O)C3CCCCC3)sc2c1,i,i,i,i
CSc1ccccc1C(=O)NC1CCCc2ccccc21 (configuration not stated),i,i,i,i
C[C@H](CO)N1C[C@H](C)[C@H](CN(C)Cc2ccc(C(F)(F)F)cc2)Oc2ccc(NS(=O)(=O)c3ccc(F)cc3)cc2CC1=O,i,85,i,i
c1ccc(CCNc2nc(-c3ccccn3)nc3ccccc23)cc1,i,i,12.7,i
Cc1ccc(NC(=O)COc2ccccc2CNC(C)(C)CC(C)(C)C)cc1,nt,nt,nt,i
C=CCNc1nc(Nc2ccc(OC)c(OC)c2)c2sc(-c3ccccc3)cc2n1,56,nt,i,i
O=C(C[C@H]1CC[C@@H]2[C@H](COC[C@H](O)CN2Cc2ccc(Oc3ccccc3)cc2)O1)N1CCc2ccccc2C1,i,i,11,nt
N#CCc1nn(Cc2ccc(F)cc2)c(=O)c2ccccc12,i,i,i,i
COc1cc(OC)cc(C(=O)NC(C(=O)NNC(=O)c2cc(Cl)ccc2OC)C(C)C)c1 (configuration not stated),i,i,i,i
COc1cc(/C=N/Nc2nc3c(c(=O)n(C)c(=O)n3C)n2Cc2ccccc2)ccc1OC(=O)c1ccco1,i,i,i,51
CCc1nc(N)nc(N)c1-c1ccc(N(C)Cc2ccccc2)c([N+](=O)[O-])c1,55.6,i,i,i
C[C@H](CO)N1C[C@H](C)[C@@H](CN(C)Cc2ccc(-c3ccccc3)cc2)Oc2ccc(NC(=O)C3CCCCC3)cc2CC1=O,i,i,i,i
Oc1ccc(C[C@H]2CNC(=S)N2CC2CCCN2C[C@H](Cc2ccc(O)cc2)N2C[C@H](Cc3ccccc3)N(CC3CCCCCC3)C2=S)cc1 (some centres not stated),i,90.0,i,i
CC(=O)c1ccc(Sc2nnnn2-c2ccccc2)c([N+](=O)[O-])c1,i,i,nt,75.6
O=C(COc1ccc2c(c1)CCC2)Nc1ccccn1,i,i,i,74.0
O=[N+]([O-])c1ccc(/C=N/N=C/c2ccc([N+](=O)[O-])o2)o1,?,i,i,82.4
Cc1ccccc1NC(=S)N/N=C/c1ccc(O)cc1O,i,i,i,i
SMILES,EWS-Fli inh,PAX8 reporter,F508del corr,LGR2 antag
COc1ccc(S(=O)(=O)Nc2ccc3c(c2)C(=O)N([C@@H](C)CO)C[C@@H](C)[C@@H](CN(C)Cc2ccc(C(F)(F)F)cc2)OCCCC[C@H](C)O3)cc1,i,i,i,i
COc1ccc(NC(=O)N2CCCCN3[C@@H](CO)[C@H](c4ccc(C#Cc5ccccc5)cc4)[C@@H]3C2)cc1,i,70.0,i,nt
C[C@@H]1CN([C@H](C)CO)C(=O)c2cc(NC(=O)Nc3ccc(C(F)(F)F)cc3)ccc2O[C@@H](C)CCCCO[C@H]1CN(C)C(=O)c1ccccc1,i,101.8,i,i
COc1cccc(-c2ccc3c(c2)O[C@H](CN(C)C(=O)C2CCOCC2)[C@@H](C)CN([C@@H](C)CO)S3(=O)=O)c1,i,i,i,i
O=S(=O)(Nc1cccc2cccnc12)c1ccccc1,70.5,105.4,i,i
O=C(NC(Cc1ccccc1)C(=O)N1CCN(S(=O)(=O)c2ccccc2F)CC1)c1ccccc1 (configuration not stated),i,i,8.7,i
CC(Oc1ccccc1)C(=O)Nc1nc(-c2ccccn2)cs1 (configuration not stated),i,i,i,i
O=C(Nc1ccccc1N1CCCC1)c1ccc([N+](=O)[O-])o1,i,77,i,i
Cc1ccccc1-c1cnc2c(c1)C(=O)N([C@H](C)CO)C[C@H](C)[C@H](CN(C)C(=O)c1ccc(F)cc1)O2,i,nt,i,i
O=C(N/N=C/c1ccsc1)c1cc(-c2cccs2)nc2ccccc12,i,133,i,i
COCC(=O)N1CCCCN2[C@H](C1)[C@H](c1ccc(-c3cccc(C)c3)cc1)[C@@H]2CO,i,i,i,i
N#CC1c2ccccc2-c2ccccc2N1C(=O)c1ccccc1 (configuration not stated),55,i,11,i
C[C@@H]1CCCCO[C@@H](CN(C)C(=O)NC2CCCCC2)[C@H](C)CN([C@H](C)CO)C(=O)c2cc(NC(=O)Nc3ccc(F)cc3)ccc2O1,i,74,i,i
CC(C)c1c(O)ccc2c1CC[C@H]1C(C)(C)CCC[C@]21C,i,i,9.0,i
CCC(=O)Nc1cccc(NC(=S)NC(=O)c2ccc(Cl)cc2)c1,nt,nt,nt,i
COc1ccc(COc2cc(-c3cccc(OC)c3)nc3ccc(NC(=O)c4ccc(OC)cc4)cc23)cc1,i,77.5,8.2,i
CC(=O)N(C)C[C@H]1Oc2ncc(-c3ccccc3F)cc2C(=O)N([C@H](C)CO)C[C@H]1C,i,nt,i,i
Cc1ccc2oc(C(=O)N(C)CCC(O)c3ccccc3)c(C)c2c1 (configuration not stated),i,i,i,i
CO[C@@H](CN(C)S(=O)(=O)c1ccc(C)cc1)[C@H](C)CN([C@H](C)CO)S(=O)(=O)c1cccc(Cl)c1,i,nt,15,i
CCCc1nnc(NC(=O)CCC(=O)NCCc2ccc(Cl)cc2)s1,nt,i,i,i
COc1ccc(OCCOc2ccc(N(C)S(=O)(=O)c3ccccc3)cc2)cc1,i,i,i,i
Cc1cc(C(=O)COc2cccc([N+](=O)[O-])c2)c(C)n1C1CC1,i,i,i,nt
Cc1ccccc1-c1nc(-c2ccccn2)no1,83,73,i,95
Cc1ccc(C(C)C)cc1NC(=O)Nc1ccc([N+](=O)[O-])cc1,i,62.5,i,i
Cc1noc(C)c1S(=O)(=O)Nc1ccc2c(c1)C(=O)N([C@@H](C)CO)C[C@@H](C)[C@@H](CN(C)Cc1ccc(Cl)c(Cl)c1)OCCCC[C@@H](C)O2,i,64.9,i,i
Cc1cc2[nH]c3c4ccccc4nc(C)c3c2cc1C,61,86,i,i
